Test results published in PubChem BioAssay (Tox21).
Where “and” joins values, the source holds several entries; their conditions need not be identical. Identical values can stand only once. Records with an inconclusive call do not appear. Calls of active or inactive are those of the source. Unless noted, the call rests on the fitted dose curve; in most records, active means well fitted curve in the direction sought with a large enough effect in the repeat runs; inconclusive means weak or mixed curves; inactive means no such curve, though single readings can be large; an effect the other way counts as inactive or inconclusive.

Legend:
[1] = target: Estrogen receptor beta (Homo sapiens) (UniProt Q92731); experiment: qHTS assay to identify small molecule antagonists of the estrogen receptor beta (ER-beta) signaling pathway (AID 1259378; active means well fitted inhibition curve with a large enough effect in the signal ratio in the repeat runs, not every such curve was filed as active; the % refers to the signal ratio; further: potency means the concentration at half of the fitted maximal effect)
Method in brief: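 ER-beta-UAS-bla HEK293T cells in 2% charcoal-stripped FBS medium treated with compound plus 1nM final 17-beta-estradiol for 16 hr at 37C. Beta-lactamase reporter read by FRET substrate fluorescence after 2 hours at room temperature.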

[2] = qHTS assay to identify small molecule agonists of the androgen receptor (AR) signaling pathway in the presence of an antagonist - cell viability counter screen (AID 1259379); further: nearly all actives have a fitted effect of over 25% in size; further: potency means the concentration at half of the fitted maximal effect
Method in brief: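 Each compound was tested at 15 concentrations on MDA-kb2 cells in the presence of 3.0uM nilutamide. Viability was measured by CellTiter-Fluor fluorescence after a 16 hr incubation at 37C in a CO2-free atmosphere.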

[3] = qHTS assay to identify small molecule agonists of the estrogen receptor beta (ER-beta) signaling pathway - cell viability counter screen (AID 1259380); further: nearly all actives have a fitted effect of over 30% in size; further: potency means the concentration at half of the fitted maximal effect
Method in brief: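 Compounds dissolved in DMSO were pin-transferred onto ER-beta-UAS-bla HEK293T cells that had settled 6 hr, and exposure ran 16 hr at 37C. Following the reporter read, CellTiter-Glo luminescence after 30 min at room temperature indicated cytotoxicity.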

[4] = target: Estrogen receptor (Homo sapiens) (UniProt P03372); experiment: qHTS assay to identify small molecule agonists of the estrogen receptor alpha (ER-alpha) signaling pathway in the presence of an antagonist (AID 1259383; calls by dose curve; further: top concentration of the series differs between compounds; nearly all actives have a fitted effect of over 15% in size)
Method in brief: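 Luminescent ERE-luciferase reporter, VM7Luc4E2 cells (endogenous ER-alpha); 10.0nM ICI-182,780 final; 15-point compound titration; 22hr at 37C; ONE-Glo, 30min RT.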

[5] = qHTS assay to identify small molecule agonists of the estrogen receptor alpha (ER-alpha) signaling pathway in the presence of an antagonist - cell viability counter screen (AID 1259386);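 further: series mostly up to about 92 µM; cells exposed to compounds for 22 h at 37 °C before the viability read; nearly all actives have a fitted effect of over 30% in size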
Method in brief: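 Using estrogen-depleted VM7Luc4E2 cells, the 15-concentration compound series was applied together with 10.0nM ICI-182,780 and incubated 22hr at 37C/5% CO2. Cell viability was then scored by CellTiter-Fluor.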

[6] = qHTS assay to identify small molecule antagonists of the progesterone receptor (PR) signaling pathway - cell viability counter screen (AID 1346798); further: nearly all actives have a fitted effect of over 50% in size; further: potency means the concentration at half of the fitted maximal effect
Method in brief: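 HEK293T PR-UAS-bla, 2% charcoal-stripped FBS; 4 hr pre-plate; cpd + R5020, 16 h 37C; LiveBLAzer read first; then CellTiter-Glo 30 min RT, luminescence.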

[7] = qHTS assay to identify small molecule antagonists of the TGF-beta/Smad signaling pathway - cell viability counter screen (AID 1346824); further: nearly all actives have a fitted effect of over 50% in size
Method in brief: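 SBE-bla HEK 293T cells, incubated overnight, then compound plus 0.25 ng/mL TGF-beta1 (stock added) for 5 hr at 37 C. Viability was read in the same wells by CellTiter-Glo luminescence after 30 min at room temperature.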

[8] = qHTS assay to identify small molecule agonists of the TGF-beta/Smad signaling pathway - cell viability counter screen (AID 1346829); further: top concentration of the series differs between compounds; nearly all actives have a fitted effect of over 45% in size
Method in brief: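 CellTiter-Glo luminescence readout; SBE-bla HEK 293T cells, overnight plating, compound 5 hr at 37 C/5% CO2, then bla substrate 2 hr RT, then CellTiter-Glo 30 min RT.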

[9] = qHTS assay to identify small molecule agonists of the TGF-beta/Smad signaling pathway (AID 1346859; active means well fitted activation curve with a large enough effect in the signal ratio in the repeat runs, not every such curve was filed as active; the % refers to the signal ratio; further: series mostly up to about 77 µM)
Method in brief: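 SBE-bla HEK 293T, 4,000 cells/well, plated o/n; cpd in DMSO, 5 hr, 37 C/5% CO2; B/G FRET substrate 2 hr RT; ex 405, em 460/530 nm.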

[10] = Human pregnane X receptor (PXR) small molecule agonists, qHTS cell viability counter screen (AID 1346977); further: nearly all actives have a fitted effect of over 50% in size; further: potency means the concentration at half of the fitted maximal effect
Method in brief: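 PXR-Luc HepG2, 2,000 cells/well, 5% charcoal-stripped FBS; 5hr settle; cpd 24hr, 37C/5% CO2; CellTiter-Fluor at 23hr, read 1hr later (fluorescence).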

[11] = target: Androgen receptor (Homo sapiens) (UniProt P10275); experiment: qHTS assay to identify small molecule agonists of the androgen receptor (AR) signaling pathway in the presence of an antagonist (AID 1259381; calls by dose curve; further: nearly all actives have a fitted effect of over 15% in size)
Method in brief: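 Plated MDA-kb2 cells (3,000/well) were pre-incubated 5hr, given nilutamide (3.0uM final) or buffer, then dosed with compounds in DMSO at 15 concentrations. Luciferase activity was quantified by luminescence after 16hr at 37C.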

[12] = qHTS assay to identify small molecule antagonists of the estrogen receptor beta (ER-beta) signaling pathway - cell viability counter screen (AID 1259382); further: nearly all actives have a fitted effect of over 55% in size; further: potency means the concentration at half of the fitted maximal effect
Method in brief: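 CellTiter-Glo ATP luminescence measured after the LiveBLAzer read in the same wells; ER-beta-UAS-bla HEK293T cells, 16 hr compound treatment with 1nM 17-beta-estradiol agonist at 37C, 5% CO2.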

[13] = qHTS assay to identify small molecule agonists or antagonists of the thyroid stimulating hormone receptor (TSHR) signaling pathway - wild type cell line counter screen (AID 1259384; calls by dose curve)
Method in brief: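 Wild-type Hek293 cells, 800/well, 18 h at 37C, then compound with Ro20-1724 for 30 min RT. cAMP by HTRF (cAMP-d2/anti-cAMP cryptate), 1 h RT, fluorescence read. 15 concentrations, triplicates.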

[14] = target: Thyrotropin receptor (Homo sapiens) (UniProt P16473); experiment: qHTS assay to identify small molecule antagonists of the thyroid stimulating hormone receptor (TSHR) signaling pathway (AID 1259385; calls by dose curve; further: nearly all actives have a fitted effect of over 20% in size)
Method in brief: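 TSHR-HEK293 cells (800/well) plated 18 h, then compounds with Ro20-1724 and TSH at 1.5 ng/mL final, 30 min at room temperature. cAMP quantified by HTRF (cAMP-d2/anti-cAMP-cryptate, 1 h); 15 concentrations in triplicate.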

[15] = target: Progesterone receptor (Homo sapiens) (UniProt P06401); experiment: qHTS assay to identify small molecule antagonists of the progesterone receptor (PR) signaling pathway (AID 1346795; active means well fitted inhibition curve with a large enough effect in the signal ratio in the repeat runs, not every such curve was filed as active; the % refers to the signal ratio; further: potency means the concentration at half of the fitted maximal effect)
Method in brief: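 Read-out is fluorescence from the LiveBLAzer B/G FRET substrate, cleaved by a UAS-controlled beta-lactamase in PR-UAS-bla HEK293T cells after 16 hr exposure to compound plus 1 nM promegestone (final), followed by 2 hr at room temperature.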

[16] = target: Thyrotropin-releasing hormone receptor (Homo sapiens) (UniProt P34981); experiment: qHTS assay to identify small molecule antagonists of the thyrotropin-releasing hormone receptor (TRHR) signaling pathway (AID 1346877; active means well fitted inhibition curve with a large enough effect in the repeat runs, not every such curve was filed as active; further: series mostly up to about 51 µM)
Method in brief: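 Calcium signal in dye-loaded TRHR/HEK293 cells; compounds added 5 min before TRH (1 nM final); fluorescence monitored 3 min at 1 s steps.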

[17] = target: Thyrotropin-releasing hormone receptor (Homo sapiens) (UniProt P34981); experiment: qHTS assay to identify small molecule agonists of the thyrotropin-releasing hormone receptor (TRHR) signaling pathway (AID 1346891; calls by dose curve; further: series mostly up to about 58 µM)
Method in brief: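 Intracellular calcium rise, read as fluorescence every second for 3 min, served as the agonist signal in dye-loaded HEK293 cells expressing TRHR; each compound ran at 15 concentrations in triplicate.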

[18] = target: Progesterone receptor (Homo sapiens) (UniProt P06401); experiment: qHTS assay to identify small molecule agonists of the progesterone receptor (PR) signaling pathway (AID 1346784; calls by dose curve; further: nearly all actives have a fitted effect of over 30% in size)
Method in brief: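 Beta-lactamase reporter read-out: after 16 hr compound treatment at 37C and a further 2 hr at room temperature with LiveBLAzer B/G FRET substrate, fluorescence was measured in PR-UAS-bla HEK 293T cells grown in 2% charcoal-stripped serum.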

[19] = qHTS assay to identify small molecule agonists of the progesterone receptor (PR) signaling pathway - cell viability counter screen (AID 1346799; calls by dose curve; further: nearly all actives have a fitted effect of over 45% in size; further: potency means the concentration at half of the fitted maximal effect)
Method in brief: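 Luminescence from CellTiter-Glo, added after the beta-lactamase FRET read in the same wells, gave cytotoxicity in PR-UAS-bla HEK293T cells treated with compounds for 16 hr at 37C.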

Measured: Potency

Sequence of Estrogen receptor beta (Homo sapiens) (Q92731 whole entry, looked up): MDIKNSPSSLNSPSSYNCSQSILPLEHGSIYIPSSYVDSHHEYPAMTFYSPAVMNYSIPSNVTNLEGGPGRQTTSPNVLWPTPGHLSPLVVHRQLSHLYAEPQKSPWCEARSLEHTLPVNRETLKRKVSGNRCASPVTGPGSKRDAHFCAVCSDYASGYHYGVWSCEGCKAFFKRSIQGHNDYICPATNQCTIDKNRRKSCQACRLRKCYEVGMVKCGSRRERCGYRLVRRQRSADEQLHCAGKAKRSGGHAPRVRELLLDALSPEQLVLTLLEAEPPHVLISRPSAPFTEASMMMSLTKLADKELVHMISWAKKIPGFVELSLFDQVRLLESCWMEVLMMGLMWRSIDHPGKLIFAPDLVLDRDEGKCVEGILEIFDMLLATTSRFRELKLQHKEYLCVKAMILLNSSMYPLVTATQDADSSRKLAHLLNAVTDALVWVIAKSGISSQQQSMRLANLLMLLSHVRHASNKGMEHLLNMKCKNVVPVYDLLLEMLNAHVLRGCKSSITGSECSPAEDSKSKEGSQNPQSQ
Sequence of Thyrotropin-releasing hormone receptor (Homo sapiens) (P34981 whole entry, looked up): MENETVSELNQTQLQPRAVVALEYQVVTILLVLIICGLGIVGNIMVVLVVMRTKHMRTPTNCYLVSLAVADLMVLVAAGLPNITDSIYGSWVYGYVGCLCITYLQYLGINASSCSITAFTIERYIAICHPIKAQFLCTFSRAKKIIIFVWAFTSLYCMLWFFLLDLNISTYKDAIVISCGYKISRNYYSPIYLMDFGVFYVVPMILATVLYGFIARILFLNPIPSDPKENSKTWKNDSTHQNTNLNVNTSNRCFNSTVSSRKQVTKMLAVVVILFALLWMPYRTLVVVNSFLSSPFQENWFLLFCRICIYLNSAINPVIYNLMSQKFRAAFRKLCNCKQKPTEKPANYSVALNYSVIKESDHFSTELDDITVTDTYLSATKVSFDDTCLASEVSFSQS
Sequence of Estrogen receptor (Homo sapiens) (P03372 whole entry, looked up): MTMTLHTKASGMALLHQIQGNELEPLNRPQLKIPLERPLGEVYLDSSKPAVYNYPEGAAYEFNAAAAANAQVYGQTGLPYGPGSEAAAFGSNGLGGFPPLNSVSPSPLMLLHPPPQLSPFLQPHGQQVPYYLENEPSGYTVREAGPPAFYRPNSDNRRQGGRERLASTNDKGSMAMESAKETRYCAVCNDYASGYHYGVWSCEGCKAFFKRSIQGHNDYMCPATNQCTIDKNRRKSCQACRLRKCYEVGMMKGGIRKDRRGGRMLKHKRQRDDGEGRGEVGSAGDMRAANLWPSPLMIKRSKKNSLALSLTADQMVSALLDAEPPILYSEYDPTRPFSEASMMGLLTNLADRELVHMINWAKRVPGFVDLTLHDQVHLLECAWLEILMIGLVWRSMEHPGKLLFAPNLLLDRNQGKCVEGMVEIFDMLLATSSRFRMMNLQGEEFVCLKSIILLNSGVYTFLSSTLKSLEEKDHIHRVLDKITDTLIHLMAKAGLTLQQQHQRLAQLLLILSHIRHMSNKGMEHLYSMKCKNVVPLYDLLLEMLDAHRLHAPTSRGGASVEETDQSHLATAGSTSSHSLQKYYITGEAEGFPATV
Sequence of Thyrotropin receptor (Homo sapiens) (P16473 whole entry, looked up): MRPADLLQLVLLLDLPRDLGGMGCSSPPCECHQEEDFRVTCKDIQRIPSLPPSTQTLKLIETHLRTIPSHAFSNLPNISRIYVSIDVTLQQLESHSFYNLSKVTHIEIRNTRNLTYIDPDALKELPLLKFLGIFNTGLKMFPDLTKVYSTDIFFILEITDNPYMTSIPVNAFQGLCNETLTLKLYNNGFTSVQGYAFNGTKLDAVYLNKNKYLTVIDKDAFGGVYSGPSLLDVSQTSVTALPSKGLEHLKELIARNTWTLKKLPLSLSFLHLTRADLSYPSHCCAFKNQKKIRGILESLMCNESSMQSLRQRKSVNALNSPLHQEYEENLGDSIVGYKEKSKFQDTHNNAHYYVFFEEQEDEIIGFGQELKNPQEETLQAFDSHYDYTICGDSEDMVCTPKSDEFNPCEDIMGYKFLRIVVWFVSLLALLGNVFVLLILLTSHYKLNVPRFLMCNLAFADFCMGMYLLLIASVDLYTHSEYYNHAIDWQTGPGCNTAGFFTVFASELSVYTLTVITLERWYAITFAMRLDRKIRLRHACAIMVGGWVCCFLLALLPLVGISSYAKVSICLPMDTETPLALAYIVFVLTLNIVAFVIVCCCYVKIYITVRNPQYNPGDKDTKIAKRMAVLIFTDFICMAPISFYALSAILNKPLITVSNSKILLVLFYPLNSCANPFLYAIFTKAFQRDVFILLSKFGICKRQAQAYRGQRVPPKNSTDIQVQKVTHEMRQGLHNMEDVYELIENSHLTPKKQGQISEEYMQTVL
Sequence of Androgen receptor (Homo sapiens) (P10275 whole entry, looked up): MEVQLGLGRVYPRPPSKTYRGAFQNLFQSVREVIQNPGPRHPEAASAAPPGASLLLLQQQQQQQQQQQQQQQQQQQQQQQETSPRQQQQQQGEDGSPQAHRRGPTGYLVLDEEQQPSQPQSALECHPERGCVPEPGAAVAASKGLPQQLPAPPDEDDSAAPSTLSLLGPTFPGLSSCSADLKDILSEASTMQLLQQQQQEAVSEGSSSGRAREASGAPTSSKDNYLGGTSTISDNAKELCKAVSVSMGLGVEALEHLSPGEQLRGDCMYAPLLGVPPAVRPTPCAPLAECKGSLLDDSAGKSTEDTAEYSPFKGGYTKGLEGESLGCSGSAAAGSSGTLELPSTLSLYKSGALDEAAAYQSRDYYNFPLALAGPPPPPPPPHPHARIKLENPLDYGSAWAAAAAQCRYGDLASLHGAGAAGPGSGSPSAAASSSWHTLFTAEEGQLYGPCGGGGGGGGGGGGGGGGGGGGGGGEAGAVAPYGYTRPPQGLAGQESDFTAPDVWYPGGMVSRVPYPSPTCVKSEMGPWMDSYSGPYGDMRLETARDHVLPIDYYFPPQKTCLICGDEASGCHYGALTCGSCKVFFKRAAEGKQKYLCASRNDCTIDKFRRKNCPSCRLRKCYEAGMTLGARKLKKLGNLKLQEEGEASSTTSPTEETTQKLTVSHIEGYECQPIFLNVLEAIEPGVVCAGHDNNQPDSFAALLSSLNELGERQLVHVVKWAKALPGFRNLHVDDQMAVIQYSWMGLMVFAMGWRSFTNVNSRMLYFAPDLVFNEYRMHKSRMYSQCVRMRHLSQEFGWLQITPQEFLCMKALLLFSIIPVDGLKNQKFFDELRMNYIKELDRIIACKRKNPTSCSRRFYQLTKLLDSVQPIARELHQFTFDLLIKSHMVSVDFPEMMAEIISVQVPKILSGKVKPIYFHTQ
Sequence of Progesterone receptor (Homo sapiens) (P06401 whole entry, looked up): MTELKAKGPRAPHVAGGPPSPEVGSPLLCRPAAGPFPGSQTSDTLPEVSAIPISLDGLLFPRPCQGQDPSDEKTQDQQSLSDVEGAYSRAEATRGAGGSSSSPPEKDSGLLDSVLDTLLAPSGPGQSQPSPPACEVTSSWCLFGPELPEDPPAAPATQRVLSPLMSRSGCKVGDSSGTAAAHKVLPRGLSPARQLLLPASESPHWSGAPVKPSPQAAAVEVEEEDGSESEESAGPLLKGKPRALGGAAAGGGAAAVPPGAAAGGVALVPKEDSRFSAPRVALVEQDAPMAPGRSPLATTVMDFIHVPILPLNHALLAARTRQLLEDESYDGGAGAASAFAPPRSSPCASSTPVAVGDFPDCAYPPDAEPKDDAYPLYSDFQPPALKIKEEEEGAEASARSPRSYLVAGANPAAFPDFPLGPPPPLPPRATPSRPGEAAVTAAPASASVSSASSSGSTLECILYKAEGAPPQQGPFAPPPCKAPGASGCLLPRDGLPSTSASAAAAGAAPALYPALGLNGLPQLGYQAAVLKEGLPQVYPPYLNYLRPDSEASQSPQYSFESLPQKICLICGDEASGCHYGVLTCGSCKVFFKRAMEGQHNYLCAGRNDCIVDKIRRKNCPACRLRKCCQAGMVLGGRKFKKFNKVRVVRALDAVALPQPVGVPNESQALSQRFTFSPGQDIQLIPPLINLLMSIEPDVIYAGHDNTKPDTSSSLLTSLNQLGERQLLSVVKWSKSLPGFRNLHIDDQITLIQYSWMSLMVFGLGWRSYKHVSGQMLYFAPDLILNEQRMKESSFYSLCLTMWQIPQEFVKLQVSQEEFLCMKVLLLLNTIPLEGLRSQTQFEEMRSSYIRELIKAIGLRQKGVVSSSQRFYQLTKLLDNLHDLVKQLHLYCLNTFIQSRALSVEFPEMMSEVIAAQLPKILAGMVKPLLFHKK

C=C(c1ccc(C(=O)O)cc1)c1cc2c(cc1C)C(C)(C)CCC2(C)C
inactive: [2] | [4] | [5] | [7] | [8] | [9] | [10]
active: [1] 8.41 µM | [3] 34.4 µM and 33.5 µM | [6] 54.5 µM

CCCCCCCCCCCCN(CCO)CCO
inactive: [11] | [4] | [13] | [14] | [5] | [7] | [9] | [16] | [17]
active: [2] 60.9 µM | [3] 60.9 µM | [12] 60.9 µM | [15] 60.9 µM | [10] 48.4 µM

CC(C)OC(=O)c1cc(C(=O)OC(C)C)cc([N+](=O)[O-])c1
inactive: [1] | [2] | [13] | [14] | [5] | [18] | [8] | [9] | [16] | [17]

Cc1ccc(CCn2c3c(c4cc(Cl)ccc42)CN(C)CC3)cn1
inactive: [2] | [11] | [4] | [13] | [14] | [5] | [18] | [15] | [7] | [8] | [9] | [16] | [17]
active: [3] 26.6 µM | [12] 26.6 µM | [6] 26.6 µM | [19] 21.1 µM

C/C=C/CO
inactive: [1] | [2] | [3] | [12] | [4] | [13] | [5] | [18] | [15] | [6] | [19] | [7] | [8] | [9] | [16] | [17] | [10]

COc1cccc(OC)c1O
inactive: [1] | [2] | [3] | [11] | [12] | [13] | [5] | [18] | [15] | [6] | [7] | [8] | [9] | [16] | [17] | [10]

c1cc[nH]c1
inactive: [2] | [3] | [11] | [12] | [4] | [13] | [14] | [5] | [18] | [15] | [6] | [19] | [7] | [8] | [9] | [16] | [17]

CCC(C)c1ccccc1 (stereo not given)
inactive: [2] | [3] | [11] | [12] | [4] | [13] | [14] | [5] | [18] | [15] | [6] | [19] | [7] | [8] | [9] | [16] | [17] | [10]

CC(NCCC(c1ccccc1)c1ccccc1)c1ccccc1 (stereo not given)
active: [1] 26.6 µM | [2] 23.7 µM | [3] 18.8 µM | [15] 29.8 µM | [6] 21.1 µM | [10] 26.6 µM
inactive: [11] | [4] | [13] | [18] | [9] | [16] | [17]

CC1(C)C(=O)N(Br)C(=O)N1Br
inactive: [1] | [2] | [3] | [11] | [12] | [13] | [14] | [5] | [18] | [15] | [19] | [7] | [8] | [9] | [10]

Cn1cccc1
inactive: [2] | [3] | [11] | [12] | [4] | [13] | [14] | [5] | [18] | [15] | [19] | [7] | [8] | [9] | [16] | [17] | [10]

CCCC(O)C(O)CO (stereo not given)
inactive: [1] | [2] | [11] | [13] | [14] | [5] | [18] | [15] | [19] | [7] | [8] | [9] | [16] | [17] | [10]

OCCCS
inactive: [1] | [2] | [3] | [11] | [12] | [4] | [13] | [18] | [15] | [19] | [7] | [8] | [9] | [10]

CCC(C)C(=O)OC (stereo not given)
inactive: [2] | [3] | [12] | [4] | [13] | [14] | [5] | [18] | [15] | [6] | [7] | [8] | [9] | [17] | [10]

CCc1cccc(C)c1
inactive: [2] | [3] | [12] | [4] | [13] | [14] | [5] | [18] | [15] | [6] | [19] | [7] | [8] | [9] | [16] | [17] | [10]

O=Cc1ccc(F)cc1
inactive: [2] | [3] | [11] | [12] | [4] | [13] | [14] | [18] | [15] | [6] | [7] | [9] | [16] | [17] | [10]
